Results from the supplement of paper PMC6555819.

Each sequence was assayed on PXR:RXRa (NR concentration 270 nM, RXRa partner concentration 90 nM) (assay: PBM binding z-score (relative to random genomic background probes); higher = stronger binding; sequences stand for … in GC…GCGATTGACAGCGTAGAATGAAGG).
Method in brief: (§1)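 Ligand-free nuclear receptor dimers were bound for 1 h to custom Agilent 4×180K protein-binding microarrays. Detection used antibodies against each partner (one per run). Binding z-scores rest on regression-normalized fluorescence, with random background probes as the reference.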

Sequence | PBM binding z-score
CGTACAGGGTCAGCTAGGCCAGAGTAGGGACGGC | 2.28
ACCGAAAGGTCGAGGTGAGTATAGAGAAAGGGAA | 2.31
AATATTAGTTGACTTAGGGCAACCGATACGACGC | 0.143
ACTAGCAGGCCAAGGGTCACTCCAGATTAGTCCG | 2.68
ATCTCTAGGTAACAAAGTTCAGTGAATGCCGAAC | 2.36
TCTAGCAGGCCAGAGGGTCACTTAAGAGGTACGG | 1.35
TCTTGTAGATCATTAGAGGTTAAGAAAGTGCGCT | 3.16
GCTAGTAGTTGAAAGGGCAACCGAATGATTCTCG | 0.658
GCTCGGAGGACAAGGGCAGAGCTTTGTCCGTAGA | -0.518
AGAATGAGGTTAAGATCATGGAAACAGAATACAT | 1.24
AGTAGCAGGCCAAGTTTGGGTCACTCAAACAAAG | 0.663
TCGAGTAGGTTACCAATGGGGCATTAAGCTTTCT | -0.325
CCAACTAGGTCACGAAAGGTCAAAGTCGAATGAC | 7.02
AGAATGAGGTTACCAAAGATCAGGGAAACGCTTG | 1.38
ATCGAAAGGACGTGAGGTGAGTATACAGAAAGGC | -0.361
TCTAGTTGGACACGGAGGTCACACACGACGGGTA | 4.16
CTACCAAGGTGAACAAGGTCATTGATTACTATTC | 4.92
CGAACTAGGTCATTGACAGGACAGTGAGTAGTAA | 1.38
TCTTGTAGATCAACAGGAGGTTATGAAAGATCGA | 0.762
ACTTACGGGTCATCGAGGTTATAGCACGCGTATA | 5.14

Sequence | PBM binding z-score
GCTATCAGTTGAAAGGGCAACCGAATGATTCTCG | 0.584
CGAACGAGGGCATGAGTTGATAGCGAATGCCGAT | 0.461
TAGCCTAGGTCATGCGGGCCAGAATAGTGTCGGC | 1.66
GCTAGTTGGTCAGTAAAAGGTCACAAACCGGTCG | 4.8
CCTAGTTGGTCAAGGGCACACACGCTATAGGTAC | 0.512
ACAGACGGGTGAGTGAAGGTAACTCAGCTGGACG | -0.343
CCTATTAGTTGACCATAAGGGCAACCTAAGCTCG | 0.876
GGAACGAGGGCAAGTTGATACCAGAGTTTGATGG | 0.835
CCTTACAGGTCACTCCAGGTTATAGCATCGGAGT | 4.74
TTACCAAGGTGAAGGTTGTTGATCCCTCTGTAGA | 0.665
TCAGATAGGTAAACAGGTGAAAGTCCGTAAGTTA | 0.684
AGAATGAGGTTGAGATCAGGGAAACAGAATACAT | 0.154
TCTCGGAGGACACGAAGGTCACAGCTTTCCAGAG | 3.96
TCTCGGAGGACACGAAGGTCAGATCTTTCCAGAG | 2.44
AGAACGAGGGCACGCGGAGTTGATAGCAGAGTAG | 1.45
CCTCAGAGGACAGAAGGTCAGAGCTGTCCGCTTT | 1.66
TCTCGGAGGACACGAAGGTTAGAGCTTTCCAGAG | 0.0364
CGTTCAAGGTCAGAGAGGTCAGTGAATGCCGAGT | 6.25
CTTGCTAGGTCATGGTCAGCTAATCTACAGTATG | 1.45
CCTTACGGGTCTCGAGGTTATAGCACGACGAGCG | 0.396

The sequences below were run on PXR homodimer (NR concentration 270 nM) in the same assay as above.
Method in brief: as §1

Sequence | PBM binding z-score
CGTACAGGGTCAGCTAGGCCAGAGTAGGGACGGC | -0.805
ACCGAAAGGTCGAGGTGAGTATAGAGAAAGGGAA | 0.286
AATATTAGTTGACTTAGGGCAACCGATACGACGC | 0.976
ACTAGCAGGCCAAGGGTCACTCCAGATTAGTCCG | 0.019
ATCTCTAGGTAACAAAGTTCAGTGAATGCCGAAC | 2.09
TCTAGCAGGCCAGAGGGTCACTTAAGAGGTACGG | -0.462
TCTTGTAGATCATTAGAGGTTAAGAAAGTGCGCT | 0.436
GCTAGTAGTTGAAAGGGCAACCGAATGATTCTCG | -0.0187
GCTCGGAGGACAAGGGCAGAGCTTTGTCCGTAGA | -0.927
AGAATGAGGTTAAGATCATGGAAACAGAATACAT | 0.274
AGTAGCAGGCCAAGTTTGGGTCACTCAAACAAAG | -0.57
TCGAGTAGGTTACCAATGGGGCATTAAGCTTTCT | -1.08
CCAACTAGGTCACGAAAGGTCAAAGTCGAATGAC | 3.52
AGAATGAGGTTACCAAAGATCAGGGAAACGCTTG | 0.241
ATCGAAAGGACGTGAGGTGAGTATACAGAAAGGC | -0.0869
TCTAGTTGGACACGGAGGTCACACACGACGGGTA | 1.05
CTACCAAGGTGAACAAGGTCATTGATTACTATTC | 6.61
CGAACTAGGTCATTGACAGGACAGTGAGTAGTAA | 0.241
TCTTGTAGATCAACAGGAGGTTATGAAAGATCGA | -0.367
ACTTACGGGTCATCGAGGTTATAGCACGCGTATA | 4.1

Sequence | PBM binding z-score
GCTATCAGTTGAAAGGGCAACCGAATGATTCTCG | -0.393
CGAACGAGGGCATGAGTTGATAGCGAATGCCGAT | -0.235
TAGCCTAGGTCATGCGGGCCAGAATAGTGTCGGC | -0.503
GCTAGTTGGTCAGTAAAAGGTCACAAACCGGTCG | 1.2
CCTAGTTGGTCAAGGGCACACACGCTATAGGTAC | 0.494
ACAGACGGGTGAGTGAAGGTAACTCAGCTGGACG | -0.231
CCTATTAGTTGACCATAAGGGCAACCTAAGCTCG | 0.98
GGAACGAGGGCAAGTTGATACCAGAGTTTGATGG | 0.927
CCTTACAGGTCACTCCAGGTTATAGCATCGGAGT | 0.873
TTACCAAGGTGAAGGTTGTTGATCCCTCTGTAGA | -0.348
TCAGATAGGTAAACAGGTGAAAGTCCGTAAGTTA | 0.401
AGAATGAGGTTGAGATCAGGGAAACAGAATACAT | 0.387
TCTCGGAGGACACGAAGGTCACAGCTTTCCAGAG | 2.33
TCTCGGAGGACACGAAGGTCAGATCTTTCCAGAG | 2.3
AGAACGAGGGCACGCGGAGTTGATAGCAGAGTAG | -0.14
CCTCAGAGGACAGAAGGTCAGAGCTGTCCGCTTT | -0.179
TCTCGGAGGACACGAAGGTTAGAGCTTTCCAGAG | -0.704
CGTTCAAGGTCAGAGAGGTCAGTGAATGCCGAGT | 12.2
CTTGCTAGGTCATGGTCAGCTAATCTACAGTATG | -0.306
CCTTACGGGTCTCGAGGTTATAGCACGACGAGCG | -0.353
